Laboratory results taken from PubChem BioAssay (NCI).
This is part of a sample that, as a whole, favours compounds with a hit. Of some 79,000 tested, about 15% had one in any assay. Rule as the data show it: active = growth inhibition above about 70%; inactive = the rest. Where a SMILES comes first, the peptide text is derived from it. [ ]: non-standard residue; d: D form. The star is where a group is joined. ξ: configuration not given here. ξF = NC(Cc1ccccc1)C(=O)O; Cbz = O=C(OCc1ccccc1)*; Sar = CNCC(=O)O

How the values were obtained:
[1] = NCI Yeast Anticancer Drug Screen. Data for the rad50 strain (AID 155);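 also: 0% = growth of vehicle-only cultures of the same strain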; conditions: S. cerevisiae rad50 strain growth inhibition; at 50.0 µM; hits give high values
How it was run: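 Growth of the mutant yeast was measured after compound exposure and referenced to vehicle-treated cultures.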

[2] = NCI Yeast Anticancer Drug Screen. Data for the mec2-1 strain (AID 157); conditions: S. cerevisiae mec2-1 strain, at 50.0 µM, hits give high values
How it was run: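 Growth inhibition is read against vehicle-treated controls after compound exposure of the mec2-1 yeast strain, which is defective in DNA damage repair or cell cycle control.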

[3] = NCI Yeast Anticancer Drug Screen. Data for the sgs1 mgt1 strain (AID 161);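 also: 0% = growth of cultures given vehicle only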; conditions: S. cerevisiae sgs1 mgt1 strain, at 50.0 µM, hits give high values
How it was run: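 Yeast cells carrying a defined DNA-repair defect were exposed to test compounds. Growth inhibition was measured relative to vehicle-treated controls.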

[4] = NCI Yeast Anticancer Drug Screen. Data for the cln2 rad14 strain (AID 165);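 also: 0% = growth equal to vehicle treated cultures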; conditions: S. cerevisiae cln2 rad14 strain, at 50.0 µM, hits give high values
How it was run: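 Growth inhibition, relative to vehicle-treated controls, is the read-out. The test organism is a yeast strain with defined genetic alterations, cln2 rad14.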

[5] = NCI Yeast Anticancer Drug Screen. Data for the bub3 strain (AID 167); conditions: S. cerevisiae bub3 mutant strain, at 50.0 µM, hits give high values
How it was run: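 Whole-cell yeast assay. The mutant strain was incubated with compounds, and growth inhibition was determined by comparison with vehicle-treated cells.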

[6] = NCI Yeast Anticancer Drug Screen. Data for the mlh1 rad18 strain (AID 175); conditions: S. cerevisiae mlh1 rad18 strain growth inhibition; at 50.0 µM; hits give high values
How it was run: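 Cells of a genetically altered yeast strain, deficient in DNA damage repair, were treated with compound. Their growth was then compared with that of vehicle-treated cultures to give inhibition.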

Measured: growth inhibition

CN(CC(=O)NC(Cc1ccccc1)C(=O)O)C(=O)OCc1ccccc1 (stereo unspecified) (Cbz-[Sar]-[ξF]-OH)
inactive: [1] -16.9% | [2] -7.95% | [3] -1.2% | [4] -6.2% | [5] -16.1% | [6] -10.6%

COc1cc(C(=O)c2cocc2C(=O)c2ccc3c(c2)OCO3)cc(OC)c1OC
inactive: [1] -17.2% | [2] -33.3% | [3] -10.3% | [4] -18.4% | [5] -25.6% | [6] -14.8%

NCC(N)C(O)C(O)C(O)CO (stereo unspecified)
inactive: [1] 5.65% | [2] -2.25% | [3] -2.85% | [4] -43.1% | [5] -16.4% | [6] 2.7%

Nc1ccc(C(=O)Nc2cccc(OCc3nc(N)nc(N)c3-c3ccc(Cl)cc3)c2)cc1
inactive: [1] 16.6% | [2] -6.15% | [3] -16.2% | [4] 16.5% | [5] 2.3% | [6] 13.2%

CCOc1c(N=Nc2ccc([N+](=O)[O-])cc2)c(C)nn1C(N)=S
inactive: [1] -8% | [2] 8.05% | [3] 15.3% | [4] -27.4% | [5] 13.1% | [6] 15.9%

CCCCCCCCCCCCC(F)C(=O)OCC1OC(n2cc(C)c(=O)[nH]c2=O)CC1N=[N+]=[N-] (stereo unspecified)
inactive: [1] 3.25% | [2] -15.7% | [3] 36.4% | [4] -14.8% | [5] 10.7% | [6] 14.8%

COc1coc(/C=C/C(=O)c2ccc(O)c(O)c2)cc1=O
inactive: [1] -11.9% | [2] 12.7% | [3] 10.3% | [4] -11.8% | [5] -6.25% | [6] -32.5%

CC1=CCC2N=C(c3ccccc3)CC2(C)C1=O (stereo unspecified)
inactive: [1] 27.4% | [2] 21.6% | [3] 24.3% | [4] -11.3% | [5] -46.2% | [6] -16.6%

CC1(C)OC2OC(CI)C3OC(C)(C)OC3C2O1 (stereo unspecified)
inactive: [1] 5.7% | [2] 2.8% | [3] -1.75% | [4] 34.5% | [5] 12.6% | [6] -1.45%

O=C(CCC1CCCCC1=O)c1ccc(Br)cc1 (stereo unspecified)
inactive: [1] 6.2% | [2] -15.8% | [3] 12.7% | [4] -6.95% | [5] -6.55% | [6] -10.2%

O=c1cc(O)n(C2=NCCN2)[nH]1
inactive: [1] -6.45% | [2] -23.6% | [3] -0.2% | [4] 16.2% | [5] -12.5% | [6] -9.95%

COC(=O)C(=O)C(C(=O)C(=O)Nc1ccccc1[N+](=O)[O-])c1nc2ccc([N+](=O)[O-])cc2[nH]c1=O (stereo unspecified)
inactive: [1] 17.8% | [2] 15.2% | [3] 5% | [4] 26.6% | [5] 27.8% | [6] 20.7%

O=S(=O)(OCC1CC2C=CC1C2)c1ccc(Br)cc1 (stereo unspecified)
inactive: [1] -15.6% | [2] 7.45% | [3] -3.7% | [4] 6.85% | [5] 54.9% | [6] 3.65%

Oc1ccccc1/C=N/Nc1nc(N/N=C/c2ccccc2O)nc(N/N=C/c2ccccc2O)n1
inactive: [1] 25.3% | [2] 20.5% | [3] 27.4% | [4] 16.9% | [5] -6.7% | [6] 15.9%

CCOC(=O)/C(=C\c1cccc(F)c1)C(C)=O
inactive: [1] 20.6% | [2] 15.3% | [3] 7.05% | [4] -4.9% | [5] 13.7% | [6] 41.5%

c1cnc2[nH]cnc2n1
inactive: [1] 2.3% | [2] 0.6% | [3] -3.3% | [4] 5.75% | [5] 4.85% | [6] -10.1%

COc1ncnc2c(NC3OC(CO)C(O)C3O)ncnc12 (stereo unspecified)
inactive: [1] 7.2% | [2] -6.5% | [3] -5.4% | [4] 12.4% | [5] -9.2% | [6] -9.3%

O=[N+]([O-])c1ccc(N=NN2CCOCC2)cc1
inactive: [1] -0.55% | [2] 3.5% | [3] -1.4% | [4] -1% | [5] -10.7% | [6] 6.55%

CCCCCCCCCCCSc1ccc2ccccc2c1
inactive: [1] 5.75% | [2] 14.7% | [3] 6.75% | [4] -20.5% | [5] -18.6% | [6] 5.3%

COc1ccc(CC(=O)c2c(OC)c3c(c4c2OC(C)(C)CC4)OC(C)(C)CC3)cc1OC
inactive: [1] 21.1% | [2] -14.8% | [3] 8.1% | [4] 16.5% | [5] 33.9% | [6] 34.4%

c1cc[n+](CC[n+]2ccccn2)nc1
inactive: [1] 11.7% | [2] 22% | [3] 7.65% | [4] 16.4% | [5] 45.6% | [6] 46.1%

C/C(CCn1[nH]c(=O)ccc1=O)=N\OCCCc1ccccc1
inactive: [1] 2.7% | [2] -27.6% | [3] 11.7% | [4] 16.3% | [5] -3% | [6] 11.5%

C[C@]12CC[C@@H]3c4cc(OCC(F)(F)F)c(O)cc4/C(=N/O)C[C@H]3[C@@H]1CC[C@@H]2O
inactive: [1] -0.75% | [2] -4.55% | [3] 4.65% | [4] 17.6% | [5] 12.8% | [6] 13.2%

CCOC(=O)CC(C)CCO (stereo unspecified)
inactive: [1] 5.4% | [2] -5.8% | [3] -11.4% | [4] -0.2% | [5] -0.3% | [6] -8.9%

CCCc1nc(N)[nH]c(=O)c1I
inactive: [1] -26% | [2] -9.1% | [3] -15.1% | [4] 5.3% | [5] 7.8% | [6] 0.45%

CCN(CC)CCCC(C)Nc1c2ccccc2nc2cc(Cl)cc(Cl)c12 (stereo unspecified)
inactive: [1] 17.6% | [2] 4.15% | [3] 3.1% | [4] 10.9% | [5] 9.6% | [6] 26.8%

CC(C)(C)[Si](C)(C)OCCC1CC2(S(=O)(=O)C3=CC=C=C=C3)ON1CC2S(=O)(=O)c1ccccc1 (stereo unspecified)
inactive: [1] 6.8% | [2] -6.2% | [3] -1.45% | [4] -23.9% | [5] -20.4% | [6] 17.1%

CC(=O)OCC1OC(OC(C)=O)C(NC(=O)C[NH-])C(OC(C)=O)C1OC(C)=O.CC(=O)OCC1OC(OC(C)=O)C(NC(=O)C[NH-])C(OC(C)=O)C1OC(C)=O.[Cl][Pt+2][Cl] (stereo unspecified)
inactive: [1] -2.75% | [2] -19.4% | [3] -5.85% | [4] -42.9% | [5] 1.7% | [6] 21.9%

N#CC(C(=O)C(N)=O)c1nc2ccccc2s1 (stereo unspecified)
inactive: [1] 20.2% | [2] 9.45% | [3] 19.4% | [4] 5.8% | [5] -9.5% | [6] 2.25%

O=C(CCBr)Nc1ccccc1
inactive: [1] 11.1% | [2] -15.2% | [3] -7.15% | [4] -38.2% | [5] -7.35% | [6] -26.4%

CCCSc1ncnc2c1nc(C)n2CO
inactive: [1] -2.15% | [2] -2.55% | [3] -1.35% | [4] -14.1% | [5] 2.3% | [6] 0%

CNC(=O)Sc1ccc([N+](C)(C)C)cc1
inactive: [1] 9.8% | [2] 0.1% | [3] 19.8% | [4] -7.5% | [5] 18.8% | [6] 30.3%

Cc1cc(Cl)c(Cl)cc1NC(=O)c1c(Br)c(Br)c(Br)c(Br)c1C(=O)O
inactive: [1] 0.7% | [2] 11.4% | [3] 8% | [4] -16.1% | [5] -3.2% | [6] 28.4%

COc1c(C)c(C)c(OC(C)=O)c(C)c1Br
inactive: [1] -10.2% | [2] -4.9% | [3] -1.95% | [4] -3.1% | [5] -2.1% | [6] -9.3%

O=C(Nc1ccc(S(=O)(=O)N2CCCCC2)cc1)OC1CCCC1
inactive: [1] 3.85% | [2] 14.7% | [3] 1.15% | [4] 18.9% | [5] 14.8% | [6] -12.6%

CC(=O)C1C(=O)C(=O)N(c2ccc([N+](=O)[O-])cc2)C1=O (stereo unspecified)
inactive: [1] -26.9% | [2] -37.4% | [3] -10.7% | [4] 20.9% | [5] -1.9% | [6] -37.5%

CC(C)C(CC(=O)O)C(=O)O (stereo unspecified)
inactive: [1] 3.8% | [2] -1.35% | [3] 10.2% | [4] -8% | [5] 3.95% | [6] 4.65%

COC(=O)N/N=C(\C)C(CN1CCCCC1)C(C1=C(O)c2ccccc2OC1)c1ccccc1 (stereo unspecified)
inactive: [1] 6.15% | [2] 15.7% | [3] 5.25% | [4] 17.1% | [5] 4.9% | [6] 28.9%

O=C(CCCSCCCC(=O)NN=C1CCSCC1)NN=C1CCSCC1
inactive: [1] -0.9% | [2] -4.3% | [3] 10.8% | [4] 21.2% | [5] -7.85% | [6] -7.65%

O=C(O)c1cc([N+](=O)[O-])ccc1Oc1cccc([N+](=O)[O-])c1
inactive: [1] -30.9% | [2] -1.2% | [3] 1.2% | [4] 27% | [5] 2.95% | [6] -8.25%

O=c1[nH]nc(Cc2ccc(Cl)cc2)n1/N=C\CC/C=N\n1c(Cc2ccc(Cl)cc2)n[nH]c1=O
inactive: [1] -18.4% | [2] -0.9% | [3] -14.1% | [4] -4.05% | [5] -13.3% | [6] -3%
